Results from PubChem BioAssay (Tox21).
Inconclusive results are not listed. Unmarked numbers belong to inactive results. Calls of active or inactive are those of the source. The call rests on the fitted dose curve; in most records, active means well fitted inhibition curve with a large enough effect in the repeat runs; inconclusive means weak or mixed curves, or effect the other way; inactive means no such curve, though single readings can be large or run the other way.

Assay: qHTS assay to identify small molecule antagonists of the retinoic acid receptor (RAR) signaling pathway (AID 1159552; further: nearly all actives have a fitted effect of over 50% in size)
Settings: C3RL4 RARE luciferase reporter, retinol-stimulated, 6 h; series mostly up to 92.4 µM; activity, negative = inhibition: at the top concentration
Description: National Center for Advancing Translational Sciences [NCATS]
NIH Chemical Genomics Center [NCGC]
U.S. Environmental Protection Agency [EPA]
National Institutes of Environmental Health Sciences [NIEHS]
National Toxicology Program [NTP]
U.S. Food and Drug Administration [FDA]
All-trans Retinoic acid (atRA) is the potent natural metabolite of retinol and plays an important role in normal embryonic development and maintenance of cellular phenotype in adult animals. atRA is the activating ligand for the retinoic acid receptors (RARs) which form heterodimers with retinoid X receptors (RXRs) on the retinoic acid response element (RARE). Through activation of the RAR/RXRs nuclear receptors, atRA regulates the transcription of a large number of protein-coding genes and regulatory RNAs. Intracellular levels of atRA are controlled by the retinol signaling pathway (RSP) that regulates the biosynthesis and catabolism of atRA to maintain physiological levels. Chemicals that interfere with the RSP can cause abnormal intracellular levels of atRA and therefore are potential developmental toxicants. To assess compounds for the potential adverse effect on embryonic development through interfering with retinol signaling, a cell-based RARE luciferase reporter gene assay was used. C3RL4 cell line (OARSA/CFSAN/FDA, Laurel, MD) was used to screen Tox21 10K compound library for identifying inhibitors of the RSP.
Tox21 Assay Protocol Summary:
C3RL4 cells were seeded at 1,000/well in 4 uL of assay medium into white solid 1,536-well tissue culture plates (Greiner Bio-One North America Inc. Monroe, NC) using a Multidrop Combi (Thermo Scientific, Waltham, MA) dispenser. After incubation at 37 C and 5% CO2 for an overnight, 23 nL of compounds dissolved in DMSO, positive control or DMSO only were transferred by a Pintool station (Kalypsys, San Diego, CA). One ul of 1 uM (final concentration) of Retinol was added right after the compound addition by using a Flying Reagent Dispenser (FRD) (Aurora Discovery, San Diego, CA). After 6 hr incubation at 37 C and 5% CO2, 5 uL of Amplite Luciferase reagent (AAT Bioquest Inc. Sunnyvale, CA) was added to each assay plate using an FRD. Luminescence was quantified on a ViewLux plate reader (PerkinElmer, Waltham, MA) after 30 min incubation at room temperature.
On the % scale 0 is the no-effect control and ±100 the full control effect; potency means the concentration at half of the fitted maximal effect.

SMILES | activity, negative = inhibition | Potency
OCCCl | -4.07% | 
C#CC(O)(C=CCl)CC (stereo not given) | 0.555% [at 42.5 µM] | 
O=C(Cl)OCCOCCOC(=O)Cl |  | 12.2 µM (active)
COc1ccc(C(O)(c2cncnc2)C2CC2)cc1 (stereo not given) | -3.54% | 
c1ccc2sc(SNC3CCCCC3)nc2c1 |  | inactive
CCOc1cccc(C2(N3CCN(c4ccccc4)CC3)CCC(C)CC2)c1 (stereo not given) | 37.2% | 
CCC1(CC)C(=O)NC(=O)NC1=O | 15.2% [at 42.5 µM] | 
N#CC1(N=NC2(C#N)CCCCC2)CCCCC1 | -4.41% | 
C[C@H](N)[C@H](O)c1ccc(O)c(O)c1 | -13.2% [at 42.5 µM] | 
CCCCCl | 68.7% | 
CN(C)c1ccc(N=O)cc1 |  | 24.4 µM (active)
O=S(=O)(Cl)Cl | -4.98% | 
C=CCc1ccccc1O | 32.7% | 
O=C(NCNC(=O)NC1C(=O)NC(=O)N1CO)NC1C(=O)NC(=O)N1CO (stereo not given) | 12.5% | 
N#CC(C#N)=C(C#N)C#N | -8.72% | 
OC[P+](CO)(CO)CO |  | inactive
NC(=S)c1c(Cl)cccc1Cl | -3.21% | 
CCOC(C(=O)OCCN(C)C)(c1ccccc1)c1ccccc1 | 1.63% [at 42.5 µM] | 
Cc1ccc2c(C)cccc2c1 | -9.84% | 
CCCCCCCCP(=O)(O)O | -6.57% | 

SMILES | activity, negative = inhibition | Potency
CCCCC(CC)CO[N+](=O)[O-] (stereo not given) | -2.02% | 
CCOP(=S)(OCC)SCSc1cc(Cl)ccc1Cl | 0.265% | 
Clc1ccccc1 | 11.6% | 
Clc1ccc2ccccc2c1 | 4.04% | 
C=CC(=O)OCC | -2.01% | 
Nc1ccccc1C(=O)OCC(O)CO (stereo not given) | 18.2% [at 42.5 µM] | 
CCOC(=O)c1cncn1C(C)c1ccccc1 (stereo not given) | -2.11% [at 42.5 µM] | 
CCC1CCC(=O)O1 (stereo not given) | 16.5% | 
COc1cc(C[C@@H](C)N)c(OC)cc1Br | -2.68% | 
O=C(NC(=O)c1cc(F)c(F)cc1Cl)Nc1cc(F)ccc1N1CCC(C(=O)O)CC1 | 0.247% [at 42.5 µM] | 
CC(C)(C)c1ccc(CCOc2ncnc3ccccc23)cc1 | -1.02% | 
CC(C)CCON=O | -4.7% | 
CCCCCCCCCCCCN(C)C | 7.82% | 
CC(C)(C)N(NC(=O)c1ccc(Cl)cc1)C(=O)c1ccccc1 | -2.37% | 
O=C(O)COc1cc(Cl)c(Cl)cc1Cl |  | inactive
C=CCN1C[C@H](C)N([C@H](c2ccc(C(=O)N(CC)CC)cc2)c2cccc(OC)c2)C[C@H]1C | 0.861% [at 42.5 µM] | 
CCOP(=S)(OCC)Oc1ccc(S(C)=O)cc1 (stereo not given) | 15% | 
CCCCC1C(=O)NC(=O)N(C2CCCCC2)C1=O (stereo not given) | 119% [at 42.5 µM] | 
NNCCO | 3.28% | 
Nc1cc(Cl)cc(C(=O)O)c1Cl |  | inactive
